Assay outcomes (PubChem BioAssay)
POLI inh – qHTS for Inhibitors of Polymerase Iota; Pol iota fluorescent replication assay, 10 min; Potency, µM (highest dose often 115 µM), without a hit: at the highest dose activity, negative = inhibition, actives largely listed as inhibitors; hit rate 1% among 390,000; AID 588590, 2011; note: potency is the fitted concentration of half-maximal effect
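Pol iota at 10 nM preincubated 15 min with compounds at room temperature; reaction started with fluorescent substrate, 50 nM final. Fluorescence read kinetically at 0 and 10 min; buffer-only wells as negative control.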
Pol eta inh-1 – qHTS for Inhibitors of Polymerase Eta; DNA polymerase eta (Homo sapiens), Q9Y253; recombinant Pol eta, fluorescent DNA replication assay; Potency, µM (highest dose often 114 µM), inactives show at the top dose activity change, negative = inhibition, most hits filed as inhibitors; hit rate 1.2% among 390,000; note: potency is the fitted concentration of half-maximal effect; % is set by controls: 0 for no effect and ±100 for the full control effect
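Pol eta at 10 nM preincubated with compounds 15 min at room temperature; reaction started with fluorescent substrate (50 nM final) and read kinetically at 0 and 10 min.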
GLS inhibitor – qHTS for Inhibitors of Glutaminase (GLS); Glutaminase kidney isoform, mitochondrial (Homo sapiens), O94925; GLS enzymatic activity, qHTS titration; Potency, µM (series often up to 45.5 µM), inactives show at the highest dose activity change, negative = inhibition, usual class: inhibitors; hit rate 0.21% among 410,000; AID 624170, 2012; note: potency is the fitted concentration of half-maximal effect; % is set by controls: 0 for no effect and ±100 for the full control effect
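Compounds were pin-transferred onto hKGA, after which L-glutamine (1 mM solution) and a detection mix of glutamate oxidase, HRP and Amplex Red were added. Initial and 30 min RT fluorescence reads were collected.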
KAT2A inh – qHTS Assay for Inhibitors of GCN5L2; Histone acetyltransferase KAT2A (Homo sapiens), Q92830; GCN5L2 HAT assay, ThioGlo1 CoA-SH fluorescence; Potency, µM (titrated, usually from 58.9 µM), for the others: at the top dose activity change, negative = inhibition, most hits filed as inhibitors; hit rate 0.21% among 390,000; AID 504327, 2011; note: potency is the fitted concentration of half-maximal effect; % is set by controls: 0 for no effect and ±100 for the full control effect
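ThioGlo1-coupled HAT assay: 20nM GCN5L2, 70uM acetyl-CoA, 75uM H3(1-25) peptide, pH 7.5. Fluorescence read at 340/540nm at start and after 20 min at room temperature.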
Pol kappa inh-1 – qHTS for Inhibitors of Polymerase Kappa; purified Pol kappa, fluorescent DNA synthesis assay, 10 min; Potency, µM (series often up to 107 µM), without a hit: at the highest dose activity, negative = inhibition, most hits filed as inhibitors; hit rate 0.53% among 400,000; AID 588579, 2011; note: potency is the fitted concentration of half-maximal effect; % is set by controls: 0 for no effect and ±100 for the full control effect
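Kinetic fluorescence readout at 0 and 10 min followed reaction start with substrate at 50 nM final. Beforehand, enzyme (10 nM Pol kappa) stood 15 min with compound at room temperature; buffer-only wells were negative controls.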
POLB inh – qHTS Assay for Inhibitors of DNA Polymerase Beta. AID 485314, 2010. hit rate 1.3% among 340,000. Pol beta primer extension/strand displacement, fluorescence kinetic. Potency, µM (top dose mostly 114 µM), without a hit: at the highest dose activity change, negative = inhibition, most hits filed as inhibitors; note: potency is the fitted concentration of half-maximal effect; % is set by controls: 0 for no effect and ±100 for the full control effect
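Kinetic readout of DNA synthesis with strand displacement by Pol beta. Compound and 10 nM enzyme sit 15 min at room temperature; 50 nM substrate starts the reaction, read immediately and at 10 min.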
GALK inh confirm – Confirmation Assay for Inhibitors of Human Galactokinase (GALK). shares compounds with Pol eta inh-1. purified GALK, Kinase-Glo ATP depletion luminescence. Potency, µM (doses to about 115 µM), for inactives: top-dose activity, negative = inhibition, most hits filed as inhibitors. hit rate 70% among 150. AID 2015, 2009
Redox cycling – Confirmatory Assay for Inhibitors of Human Galactokinase (GALK): Phenol-HRP redox assay counterscreen | shares compounds with Pol eta inh-1 | Phenol red-HRP H2O2 redox cycling, absorbance 600 nm | Potency, µM (titrated, usually from 115 µM), for inactives: at the top dose activity change, negative = H2O2 signal, usual class: inhibitors | hit rate 40% among 150
HEK293 tox – Secondary Assay for Inhibitors of Human Galactokinase (GALK): HEK-293 Cell Viability Assay. shares compounds with Pol eta inh-1. HEK-293 viability, ATP luminescence (CellTiter-Glo), 24/48 h. Potency, µM (top dose mostly 46.1 µM), inactives show at the top dose activity change, negative = cytotoxicity, hits mostly inhibitors. hit rate 10% among 170; note: potency is the fitted concentration of half-maximal effect; % is set by controls: 0 for no effect and ±100 for the full control effect
Pol kappa inh-2 – qHTS for Inhibitors of Polymerase Kappa: Confirmatory Assay for Cherry-picked Compounds. shares compounds with Pol eta inh-1. AID 720501, 2013. Potency, µM, most hits filed as inhibitors. purified Pol-kappa, fluorescent strand-displacement substrate. hit rate 76% among 920; note: potency is the fitted concentration of half-maximal effect
Pol eta inh-2 – qHTS for Inhibitors of Polymerase Eta: Confirmatory Assay for Cherry-picked Compounds | shares compounds with Pol eta inh-1 | Pol eta primer extension, TAMRA/BHQ fluorescence, 10 min | Potency, µM, hits mostly inhibitors | hit rate 64% among 2,600; note: potency is the fitted concentration of half-maximal effect
An asterisk follows results filed as active; ? = inconclusive; . = no result given; [ ] = remark or other dose. Shown are actives, neighbours in structure and some others; about 2.4% of the full set was active somewhere. Calls come from the whole dose curve; as a rule, active = well fitted curve in the direction sought with a large enough effect; inconclusive = small, poorly fitted or top-dose-only effect, or another doubt; inactive = no such curve, though single readings can be large; an effect the other way counts as inactive or inconclusive.

SMILES	POLI inh	Pol eta inh-1	GLS inhibitor	KAT2A inh	Pol kappa inh-1	POLB inh	Pol eta inh-2	others
CC(C)Sc1nc2sc3c(c2c(=O)n1Cc1ccccc1)CCCC3	?	11.2%	-1.9%	-1.6%	3.8%	15.4%	.
Cc1noc(NS(=O)(=O)c2ccc(NC(=O)c3ccc(Br)cc3)cc2)c1C	-6.9%	.	12.3%	-6.7%	?	0.2%	.	Pol kappa inh-2=8.44*
COc1ccc(Br)cc1/C=C(\C(=O)O)c1ccc(S(=O)(=O)N2CCCCC2)s1	-14.5%	?	0.2%	-23.0%	-35.1%	.	.
Cc1[nH][nH]c(=O)c1C(c1ccc(-c2cccc(Cl)c2)o1)c1c(C)[nH][nH]c1=O	2.82µM*	79.4µM*	0.0%	-9.9%	0.0%	4.1%	.	GALK inh confirm=53µM*;Redox cycling=6.68µM*;HEK293 tox=-4.8%
O=C(NC1(O)C(=O)c2ccccc2C1=O)c1ccccc1	6.31µM*	31.6µM*	3.0%	-6.7%	-16.6%	-6.3%	.	GALK inh confirm=23.7µM*;Redox cycling=10.6µM*;HEK293 tox=-0.9%
COCCCn1c(=O)/c(=C\c2ccccc2OC(C)C)s/c1=C(/C#N)C(=O)Nc1ccc(C(=O)O)cc1	?	?	-16.8%	?	-27.9%	1.1%	42.6*
Cc1ccc(/C=C/c2nc3ccccc3n2S(=O)(=O)c2cccc(Cl)c2)cc1	-28.1%	-7.5%	-7.6%	-6.3%	-4.9%[60.1 µM]	-11.6%	.
N#Cc1c(NC(=O)c2ccncc2)sc2c1CCC2	?	31.6µM*	36.0%	?	?	14.1µM*	75.7*
CCOc1ccc(/C=c2\sc3nc(-c4ccco4)nn3c2=O)cc1OCC	?	14.1µM*	-6.5%	-1.7%	?	0.5%	?
CCCCOc1ccc(CC(=O)NOC)cc1	20.4%	.	.	.	-4.5%	.	.
COc1cc(NS(=O)(=O)c2ccc(N/C=C(\C#N)c3nc4cc(Cl)ccc4o3)cc2)nc(OC)n1	10.8%	35.5µM*	46.5%	-16.7%	-3.2%	-27.4%	?
